This note sets out measurements from PubChem BioAssay AID588726 (The Scripps Research Institute Molecular Screening Center, 2011).

Screen size: about 360,000 compounds; about 8,200 (2.3%) were called active. No stated cut-off is given here; in the data, active means inhibition above about 27%; inactive means the rest. The list comes from a sample in which actives are over-represented; it also holds similar structures and randomly drawn compounds.

Sequence of Fructose-bisphosphate aldolase (Mycobacterium tuberculosis (strain ATCC 25618 / H37Rv)) (P9WQA3 whole entry, looked up): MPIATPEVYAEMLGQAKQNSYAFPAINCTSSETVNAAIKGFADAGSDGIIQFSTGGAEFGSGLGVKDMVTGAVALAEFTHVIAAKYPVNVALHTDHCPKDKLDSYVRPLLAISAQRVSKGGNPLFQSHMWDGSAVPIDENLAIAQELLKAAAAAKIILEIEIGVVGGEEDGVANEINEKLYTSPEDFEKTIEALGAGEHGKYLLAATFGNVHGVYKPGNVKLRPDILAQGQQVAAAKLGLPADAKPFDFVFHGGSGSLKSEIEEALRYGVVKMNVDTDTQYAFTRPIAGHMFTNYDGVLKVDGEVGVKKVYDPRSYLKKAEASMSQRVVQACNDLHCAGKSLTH

This experiment has as its target Fructose-bisphosphate aldolase (Mycobacterium tuberculosis (strain ATCC 25618 / H37Rv)) (UniProt P9WQA3). As to the kind of experiment: M. tuberculosis aldolase activity blockers – biochemical, fluorescence, strain H37Rv, primary screen (AID 588726).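 Further: 0% = vehicle and 100% = reference inhibitor.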 The settings on record: purified M. tuberculosis FBA, fluorescence read-out, at 1 µM, active compounds read high.
With `C=CCOc1c2ccc(C(=O)N(CC)c3ccc(OC)cc3)cc2nn1C`, the inhibition (usually the relative decrease from the control value, in per cent) was 17.6% (inactive).

For the compound `CCNC(=O)CN(c1ccc(C)cc1)S(=O)(=O)c1ccc(SC)cc1`, the inhibition was -1.29% (inactive). For the compound `O=C(OCCO)c1cc(Cl)c(C(=O)OCCO)cc1Cl`, the inhibition is -2.53% (inactive).

As to `CCOc1ccc(C(CC(=O)O)NC(=O)C23CC4CC(CC(C4)C2)C3)cc1OC` (configuration not stated), the inhibition is -2.94% (inactive). Next, `COc1ccc(NC(=O)N2CCC(Cc3ccccc3)CC2)cc1`: 53.4% (active). Turning to `CNS(=O)(=O)c1cccc(C(=O)NC2CCCc3ccccc32)c1` (configuration not stated), the inhibition was 5.34% (inactive). With `CCOC(=O)c1c(-c2ccccc2)oc2ccc(OC(=O)N(C)C)cc12` the figure was 38.7% (active); with `O=C(CCCN1C(=O)CSc2ncccc21)N1CCN(c2cccc(C(F)(F)F)c2)CC1`, 3.32% (inactive). Next, `COc1ccc(C(C(=O)NC2CCCCC2)N(C(=O)Cc2c[nH]c3ccccc23)c2ccccc2)cc1OC` (configuration not stated): -0.54% (inactive); `Cc1cc(C)c2c(n1)sc1c(=O)n(-c3ccccc3)c(=O)[nH]c12`: 38.8% (active); `CCOC(=O)c1cc2cc(-c3c(C(=O)OCC)oc4cc(O)cc(O)c4c3=O)ccc2o1`: 0.2% (inactive). With `Cc1cc(NC(=O)CCN2CCN(Cc3ccccc3)CC2)ccc1Br` the figure was 0.67% (inactive). Take `CC(C)Cn1c(N)c(C(=O)COC(=O)C2CCCN2C(=O)c2cccs2)c(=O)n(C)c1=O` (configuration not stated): the inhibition is 2.37% (inactive). On to `Cc1cc(C)cc(NC(=O)Cn2cnc3c(nnn3Cc3ccc(F)cc3)c2=O)c1`, for which the inhibition is 1.33% (inactive). With `COCc1cc(=O)[nH]c(SC)n1` the figure was 2.44% (inactive); with `O=C(NCC(c1cccs1)N1CCOCC1)c1cc(-c2ccccn2)nc2ccccc12` (configuration not stated), 5.77% (inactive); with `CCCS(=O)(=O)Nc1c(C(=O)O)[nH]c2ccccc12`, 38.6% (active). With `CC(=O)N1CCOc2ccc(S(=O)(=O)N3CCC(C(=O)Nc4ccccc4F)CC3)cc21` the figure was 3.64% (inactive); with `CCc1n[nH]c(=S)n1/N=C/c1c[nH]c2ccc(Br)cc12`, 4.89% (inactive). With `O=C1N[C@@H](Cc2ccccc2)C(=O)N2[C@@H]3N(S(=O)(=O)c4ccc(F)cc4)c4ccccc4[C@]3(Br)C[C@@H]12` the figure was -1.67% (inactive); with `CC(=O)Nc1cccc(-c2ccnc3c2CC(C)(C(=O)NCc2ccco2)O3)c1` (configuration not stated), -0.36% (inactive).

`CS(=O)(=O)N(Cc1ccccc1Cl)c1ccc(C(=O)NCc2cccnc2)cc1`: the inhibition was -3.74% (inactive). With `COc1ccccc1C(=O)Nc1ccc(OCC(=O)N2CCCCC2)cc1` the figure was 42.3% (active). Next, `COc1ccc(C2=Nc3cc(C)ccc3OC2)cc1`: 17.7% (inactive); `CC(C)C1Nc2c(C(=O)O)cccc2C(Nc2ccccc2C(=O)O)C1(C)C` (configuration not stated): 107% (active); `CCCCn1c(SCc2ncc(-c3ccccc3)o2)nc2cc(S(N)(=O)=O)ccc21`: -3.35% (inactive). Next, `CC1CCCCN1CCCNC(=O)Cn1ncc2c([nH]c3ccccc32)c1=O` (configuration not stated): 12% (inactive).

Turning to `Cc1cc(C(=O)OCC(=O)Nc2nccs2)c2ccccc2n1`, the inhibition was -2.68% (inactive). With `O=C(NCCCN1CCCC1=O)c1ccc(S(=O)(=O)Nc2ccccc2)cc1` the figure was -1.21% (inactive). With `Cc1ccc2nc(-c3ccc(Br)cc3)cn2c1`, the inhibition was 4.66% (inactive). Next, `CCc1c(C)nc2cc(-c3cccs3)[nH]n2c1=O`: 27.4% (active). With `Cc1cc(=O)oc2cc(OC(C)C(=O)NCCc3ccc(S(N)(=O)=O)cc3)ccc12` (configuration not stated) the figure was 20.4% (inactive). Turning to `Cn1cc(-c2ccccc2)cc(C#N)c1=O`, the inhibition is 50.3% (active).

As for `Cc1cc(-c2ccccc2)n2nc(C)c(-c3ccccc3)c2n1`, the inhibition is 4.02% (inactive).

As to `CC(C)n1c(NCc2c[nH]c3ccccc23)nc2ccccc21`, the inhibition was 1.92% (inactive). Next, `CC(CN1CCOCC1)OC(=O)c1ccc(C(C)(C)C)cc1` (configuration not stated): -5.4% (inactive); `COc1ccc(C(=O)CN2C(=O)NC3(CCc4ccccc43)C2=O)c(OC)c1` (configuration not stated): 1.92% (inactive); `COc1ccc(C(CNC(=O)CSc2ccccc2)N2CCOCC2)cc1` (configuration not stated): 2.08% (inactive). With `CCOC(=O)c1ccc(-c2ccc3ncnc(N(C)Cc4sccc4C)c3c2)o1` the figure was 171% (active); with `O=C(CN1CCOc2ccccc21)N1CCC(Cc2ccccc2)CC1`, 6.13% (inactive); with `O=C(CSCc1ccccc1Cl)NNC(=O)c1ccccc1`, -0.9% (inactive). Next, `COc1ccc2oc(C(=O)NCc3ccco3)c(C)c2c1`: 25.3% (inactive); `Cc1cccc(C(=O)NC(=S)N2CCN(c3ccc([N+](=O)[O-])cc3)CC2)c1`: -0.47% (inactive); `CNc1nccc(-c2ccc(Cl)cc2)c1C#N`: 30.5% (active).

As for `COc1ccc(S(=O)(=O)Nc2ccc3oc(C)c(C(C)=O)c3c2)cc1`, the inhibition was 0.55% (inactive). Turning to `CCOC(=O)C(CC)/C(C)=N\NC(=O)c1cccc(C)c1` (configuration not stated), the inhibition was 2.1% (inactive). For `COCc1c(N)c(C)nc(Cl)c1C#N`, the inhibition is 7.26% (inactive). With `COc1ccc2[nH]c3c(=O)n(Cc4ccco4)cnc3c2c1`, the inhibition was 97.5% (active). Next, `CC(=O)N1CCN(S(=O)(=O)c2ccc(C)c([N+](=O)[O-])c2)C1C(C)C` (configuration not stated): -1.36% (inactive). With `OCC[C@H]1C[C@H](O)[C@@H](O)[C@]2(CCc3ccccc3O2)O1` the figure was -1.81% (inactive). Next, `Cc1ccc(F)c(S(=O)(=O)NC(=O)C2(C)CCN2C(=O)c2ccco2)c1` (configuration not stated): -2.4% (inactive); `COc1ccc(OCCNC(=O)c2cc(C3CC3)nc3c2cnn3C(C)C)cc1`: 7.43% (inactive); `CCOC(=O)C1CCCN(C(=O)c2ccc(CS(=O)(=O)c3ccc(Br)cc3)o2)C1` (configuration not stated): 1.86% (inactive). On to `CCCCn1c(N)c(N(CCOC)C(=O)CSCC(=O)Nc2cccc(C)c2)c(=O)[nH]c1=O`, for which the inhibition is -1.91% (inactive).

As to `Cc1ccccc1N1C(=O)C(Oc2ccc(Cl)cc2)C1CNCC1CCCO1` (configuration not stated), the inhibition is -3.19% (inactive).

`O=C(COc1ccc2c3c(c(=O)oc2c1)CCC3)NC1CCCCC1`: the inhibition is 14.8% (inactive). As for `COc1ccccc1NC(=O)C(CC(=O)O)Cc1cc(C)cc(C)c1` (configuration not stated), the inhibition is -0.4% (inactive). With `COCCNC(=O)c1ccc2nc(Cc3ccc(OC)c(OC)c3)oc2c1` the figure was 2.67% (inactive); with `O=C(NCc1cccc(Cl)c1)C1CCC(=O)N(C2CC2)C1` (configuration not stated), 1.48% (inactive); with `CN(C)C(=O)CCC(=O)N1CCCCC1C(=O)Nc1ccc(Oc2ccccc2F)cc1` (configuration not stated), -1.93% (inactive). Turning to `Cc1cc(=O)oc2c(C(=O)c3ccccc3)c(OCC(N)=O)ccc12`, the inhibition is 0.48% (inactive). With `CN(C)CCNC(=O)c1ccc(Cl)c2cc3ccccc3nc12` the figure was 9.35% (inactive). With `CCOC(=O)N1CCC(NC(=O)Cc2cn(C)c3ccccc23)CC1` the figure was 11% (inactive); with `Cc1ccc(C)c(NC(=O)c2ccc(OC(=O)c3ccco3)cc2)c1`, 3.01% (inactive). Next, `O=C1OCCN1C(=O)[C@H]1[C@H](c2ccc(F)cc2)C(c2ccccc2)=NN1c1ccc(Br)cc1`: 42.2% (active); `COC(=O)c1cc(N2CCNCC2)nc2ccccc12`: 12.9% (inactive). On to `CCCc1cc(=S)n2c([nH]c3ccccc32)c1C#N`, for which the inhibition is 14.3% (inactive). Next, `CCCNC(=O)c1c(N)n(-c2ccc(S(N)(=O)=O)cc2)c2nc3ccccc3nc12`: 102% (active); `COc1cccc(C2CC(c3ccccc3)=NN2S(=O)(=O)c2ccccc2)c1OC` (configuration not stated): 0.19% (inactive); `O=C(CNC(=O)[C@@H]1Cc2ccccc2CN1)NC1CCCCC1`: 0.53% (inactive). Next, `CCOC(=O)C=Cc1ccc(C(=O)OCC)[nH]1`: -4.99% (inactive); `COCC1CCN(C(=O)c2ccc3oc(Cc4ccccc4)nc3c2)C1` (configuration not stated): 2.73% (inactive). With `O=C(COc1ccc2c(c1)CCC2)N1CCN(c2ccc(F)cc2)CC1` the figure was -1.29% (inactive); with `CCN1CCCC1CNC(=O)c1ccc2c(c1)NC(=O)/C(=C\c1ccccc1F)S2` (configuration not stated), -6.09% (inactive); with `COC(=O)Cc1nc2c(N)nc(N)nc2[nH]c1=O`, 159% (active).

With `O=C1CC(Cc2ccc(Cl)cc2)C(=O)N1c1cc(Cl)ccn1` (configuration not stated), the inhibition is -3.99% (inactive). With `Cc1cc(C(=O)N2CCC(C(=O)O)CC2)c(C(F)(F)F)o1` the figure was -0.52% (inactive); with `C=CCSc1nnc2c(n1)-c1cccc3cccc-2c13`, -1.23% (inactive); with `CC(C)n1c(-c2cccs2)nc2ccccc21`, 32.3% (active).

On to `CC1(C)Cc2c(sc(NC(=O)C(=O)N3CCOCC3)c2C#N)CO1`, for which the inhibition is 1.66% (inactive). With `COc1ccc(-c2ccc(C(=O)NC(C)C)c3occc23)c(C)c1` the figure was 69.8% (active); with `Fc1cnc(N2CCOCC2)nc1NCc1ccccc1`, 15.4% (inactive); with `C=CCn1c(CCNC(=O)c2cccs2)n[nH]c1=S`, 0.26% (inactive). Take `CCCCC(=O)Nc1ccc(C(=O)NCCCn2ccnc2)cc1`: the inhibition was -1.64% (inactive). With `COc1ccccc1CN1CCNC(=O)C1CC(=O)N(C)CC1CCOCC1` (configuration not stated) the figure was 0.79% (inactive); with `COc1cc(N)c(Cl)cc1C(=O)OCC(=O)c1ccc2c(c1)NC(=O)CO2`, -2.6% (inactive). Next, `COc1ccc(C2CC(=O)NC(=O)C2)cc1`: 0.31% (inactive). Next, `Cc1ccc(C(=O)OCC(=O)Nc2ccc(Cl)cn2)cc1S(=O)(=O)N1CCOCC1`: -2.24% (inactive); `O=C1OCCN1C(=O)[C@H]1[C@H](c2ccc(Cl)cc2)C(c2cccc(Cl)c2)=NN1c1ccc(Br)cc1`: 57.4% (active). For `CC=CCn1c(SCCCc2ccccc2)nc2c1c(=O)[nH]c(=O)n2C`, the inhibition was 4.11% (inactive). With `COc1cccc(NC(=O)CN(C)C(=O)c2cc(Cl)nc3ccccc23)c1` the figure was 2.95% (inactive); with `O=C(Nc1ncc2c(n1)-c1ccccc1OC2)c1ccc(Cl)cc1`, 97.1% (active).
